Among all 5,500 compounds or so, about 2,000 (36%) were called active. Not shown: some 18% with an inconclusive outcome. Rule as the data show it: active = normalized growth mostly below about 0.91 (no sharp cut-off); inconclusive = no clear call, values can overlap the other calls; inactive = mostly above about 0.92. This is one part of the list.
Assay: chemical genetic growth profiling, strain panel (AID 1159580);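 also: tested at 20 µM; growth read once vehicle control cultures reached saturation at 30 °C; 1 = growth at the plate median or of vehicle wells; lower values mean less growth of the strain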
Settings: S. cerevisiae deletion strains, growth OD
[1] = locus YAL040C, strain CLN3, stronger effect = lower value
[2] = locus YCL061C, strain MRC1 (second series), stronger effect = lower value
[3] = locus YDR363W, strain ESC2, stronger effect = lower value
[4] = locus YER002W, strain NOP16, stronger effect = lower value
[5] = locus YJR075W, strain HOC1, stronger effect = lower value
[6] = locus YMR307W, strain GAS1, stronger effect = lower value
[7] = locus YNL153C, strain GIM3, stronger effect = lower value
[8] = locus YNL175C, strain NOP13, stronger effect = lower value
[9] = locus YNL197C, strain WHI3, stronger effect = lower value
[10] = locus YNL224C, strain SQS1, stronger effect = lower value
[11] = locus YNL322C, strain KRE1, stronger effect = lower value
[12] = locus YOR083W, strain WHI5 (second series), stronger effect = lower value
[13] = locus YAL013W, strain DEP1, stronger effect = lower value
[14] = locus YDR150W, strain NUM1, stronger effect = lower value
[15] = locus YPL055C, strain LGE1, stronger effect = lower value

Measured: normalized growth

CCCC(=O)NCCc1c2n(c3ccc(OC)cc13)CCCc1ccccc1-2
inactive: [1] 0.991 | [2] 1.01 | [3] 0.998 | [4] 0.996 | locus YGR078C, strain PAC10, stronger effect = lower value 1.01 | [5] 0.995 | [6] 1.01 | [7] 0.984 | [8] 0.99 | [9] 0.995 | [10] 0.984 | [11] 1.01 | [12] 0.972

CCCC(=O)NCCc1c2n(c3ccc(OC)cc13)Cc1ccccc1-2
active: [7] 0.754 | [12] 0.686
inactive: [13] 0.986 | [1] 1.08 | [2] 1.01 | [14] 1 | [3] 0.993 | [4] 0.995 | locus YNL128W, strain TEP1, stronger effect = lower value 0.983 | [8] 0.964 | [9] 0.97 | [10] 0.963 | [11] 0.995 | [15] 1.01 | locus YPL241C, strain CIN2, stronger effect = lower value 1.01

CC[C@H]1OC(=O)C[C@@H](O)[C@H](C)[C@@H](O[C@@H]2O[C@H](C)[C@@H](O[C@H]3C[C@@](C)(O)[C@@H](O)[C@H](C)O3)[C@H](N(C)C)[C@H]2O)[C@@H](CC=O)C[C@@H](C)C(=O)/C=C/C(C)=C/[C@@H]1CO[C@@H]1O[C@H](C)[C@@H](O)[C@@H](OC)[C@H]1OC
inactive: locus YAL021C, strain ccr4, stronger effect = lower value 1.01 | locus YAL026C, strain drs2, stronger effect = lower value 0.986 | locus YAL030W, strain snc1, stronger effect = lower value 0.997 | locus YBL061C, strain skt5, stronger effect = lower value 0.986 | locus YBR009C, strain hhf1, stronger effect = lower value 1 | locus YBR023C, strain chs3, stronger effect = lower value 0.988 | locus YBR171W, strain sec66, stronger effect = lower value 0.987 | locus YBR231C, strain swc5, stronger effect = lower value 0.989 | locus YBR279W, strain paf1, stronger effect = lower value 0.994 | locus YCL011C, strain gbp2, stronger effect = lower value 0.995 | locus YCL016C, strain dcc1, stronger effect = lower value 1 | locus YCL061C, strain MRC1, stronger effect = lower value 1.01 | locus YCL069W, strain vba3, stronger effect = lower value 0.992 | locus YCR088W, strain abp1, stronger effect = lower value 1 | locus YDL005C, strain med2, stronger effect = lower value 0.986 | locus YDL040C, strain nat1, stronger effect = lower value 0.99 | locus YDR001C, strain nth1, stronger effect = lower value 0.997 | locus YDR069C, strain doa4, stronger effect = lower value 0.995 | locus YDR137W, strain rgp1, stronger effect = lower value 1.03 | locus YDR159W, strain sac3, stronger effect = lower value 0.971 | locus YDR195W, strain ref2 0.975 | locus YDR297W, strain sur2, stronger effect = lower value 0.995 | locus YDR334W, strain swr1, stronger effect = lower value 0.994 | locus YDR335W, strain msn5, stronger effect = lower value 0.98 | locus YDR392W, strain spt3, stronger effect = lower value 1.02 | locus YEL003W, strain gim4, stronger effect = lower value 0.992 | locus YEL037C, strain rad23, stronger effect = lower value 0.99 | locus YEL061C, strain CIN8 (second series), stronger effect = lower value 0.992 | locus YER015W, strain faa2, stronger effect = lower value 0.99 | locus YER016W, strain bim1, stronger effect = lower value 0.991 | locus YER111C, strain swi4, stronger effect = lower value 0.98 | locus YER155C, strain BEM2 (second series), stronger effect = lower value 0.993 | locus YFR010W, strain ubp6, stronger effect = lower value 0.988 | locus YGL167C, strain pmr1, stronger effect = lower value 0.986 | locus YGL173C, strain kem1, stronger effect = lower value 0.986 | locus YGL227W, strain vid30, stronger effect = lower value 0.988 | locus YGL240W, strain doc1, stronger effect = lower value 0.992 | locus YGL253W, strain hxk2, stronger effect = lower value 0.98 | locus YHR013C, strain ard1, stronger effect = lower value 0.985 | locus YHR027C, strain rpn1, stronger effect = lower value 0.995 | locus YHR030C, strain SLT2, stronger effect = lower value 0.953 | locus YHR079C, strain IRE1, stronger effect = lower value 0.948 | locus YHR142W, strain chs7, stronger effect = lower value 0.965 | locus YJL092W, strain hpr5, stronger effect = lower value 0.986 | locus YJL095W, strain BCK1 (second series), stronger effect = lower value 0.991 | locus YJL095W, strain BCK1, stronger effect = lower value 0.962 | locus YJL115W, strain asf1, stronger effect = lower value 0.983 | locus YJL129C, strain trk1, stronger effect = lower value 0.971 | locus YJL154C, strain vps35, stronger effect = lower value 0.994 | locus YJL164C, strain tpk1, stronger effect = lower value 0.998 | locus YJL166W, strain qcr8, stronger effect = lower value 0.991 | locus YJL187C, strain SWE1, stronger effect = lower value 0.995 | locus YJR066W, strain TOR1, stronger effect = lower value 0.918 | locus YKL160W, strain elf1, stronger effect = lower value 0.993 | locus YKR026C, strain gcn3, stronger effect = lower value 0.991 | locus YKR091W, strain srl3, stronger effect = lower value 0.989 | locus YLL001W, strain dnm1, stronger effect = lower value 0.977 | locus YLL026W, stronger effect = lower value 0.995 | locus YLL041C, strain sdh2, stronger effect = lower value 0.992 | locus YLR027C, strain aat2, stronger effect = lower value 0.998 | locus YLR113W, strain HOG1, stronger effect = lower value 0.954 | locus YLR221C, strain rsa3, stronger effect = lower value 1 | locus YLR258W, strain gsy2, stronger effect = lower value 0.995 | locus YLR262C, strain YPT6 (second series), stronger effect = lower value 0.989 | locus YLR320W, strain mms22, stronger effect = lower value 0.994 | locus YLR342W, strain FKS1, stronger effect = lower value 0.984 | locus YLR357W, strain rsc2, stronger effect = lower value 0.994 | locus YLR370C, strain arc18, stronger effect = lower value 0.986 | locus YLR384C, strain iki3, stronger effect = lower value 0.991 | locus YML120C, strain ndi1, stronger effect = lower value 1 | locus YMR058W, strain fet3, stronger effect = lower value 1 | locus YMR125W, strain sto1, stronger effect = lower value 0.983 | locus YMR129W, stronger effect = lower value 0.997 | locus YMR205C, strain PFK2, stronger effect = lower value 0.986 | locus YMR231W, strain pep5, stronger effect = lower value 0.999 | locus YNL071W, strain lat1, stronger effect = lower value 0.993 | locus YNL183C, strain NPR1, stronger effect = lower value 0.922 | locus YNL209W, strain ssb2, stronger effect = lower value 0.993 | locus YNL248C, strain rpa49, stronger effect = lower value 0.988 | locus YNL322C, strain KRE1 (second series), stronger effect = lower value 0.985 | locus YNR049C, strain mso1, stronger effect = lower value 0.99 | locus YOR001W, strain rrp6, stronger effect = lower value 0.993 | locus YOR070C, strain gyp1, stronger effect = lower value 0.996 | locus YOR080W, strain dia2, stronger effect = lower value 0.977 | locus YOR083W, strain WHI5, stronger effect = lower value 0.997 | locus YOR106W, strain vam3, stronger effect = lower value 0.993 | locus YOR231W, strain MKK1, stronger effect = lower value 0.97 | locus YOR265W, strain rbl2, stronger effect = lower value 0.994 | locus YOR270C, strain vph1, stronger effect = lower value 0.895 | locus YOR290C, strain snf2, stronger effect = lower value 1.01 | locus YPL051W, strain arl3, stronger effect = lower value 1 | locus YPL078C, strain atp4, stronger effect = lower value 0.974 | locus YPL106C, strain sse1, stronger effect = lower value 1 | locus YPL240C, strain hsp82, stronger effect = lower value 1 | locus YPL256C, strain CLN2, stronger effect = lower value 0.955

C[C@H](NC(=O)/C(C#N)=C/c1ccc(O)c(O)c1)c1ccccc1
inactive: [13] 0.985 | [1] 1.04 | [2] 0.961 | [14] 0.936 | [3] 0.992 | [4] 0.985 | locus YGR229C, strain SMI1, stronger effect = lower value 0.93 | [5] 0.961 | locus YMR263W, strain SAP30, stronger effect = lower value 1 | [6] 1.02 | [7] 0.978 | [8] 0.991 | [9] 0.987 | [10] 1 | [12] 0.968 | [15] 0.924
